Experiment [1] can be described thus: qHTS assay to identify small molecule antagonists of the glucocorticoid receptor (GR) signaling pathway - cell viability counter screen (AID 720693; also: nearly all actives have a fitted effect of over 55% in size). (Quantitative high-throughput screening tests each substance at several concentrations.)
A short description of experiment [2]: qHTS assay for identifying genotoxic compounds that show differential cytotoxicity against isogenic chicken DT40 cell lines with known DNA damage response pathways - wild type cell line (AID 743012). Also: nearly all actives have a fitted effect of over 60% in size. Also: potency is read from the fitted curve at half-maximal effect. Summed up:
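Wild type DT40, 300 cells/well, ~0.5 h settle at 37 C/5% CO2; compounds in DMSO added by pintool; 40 h at 37 C/5% CO2; CellTiter-Glo, 30 min RT; luminescence.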

Experiment [3] can be described thus: qHTS assay for identifying genotoxic compounds that show differential cytotoxicity against isogenic chicken DT40 cell lines with known DNA damage response pathways - Rev3 mutant cell line (AID 743014). Also: nearly all actives have a fitted effect of over 55% in size. Also: potency is read from the fitted curve at half-maximal effect.
A short description of experiment [4]: qHTS assay for identifying genotoxic compounds that show differential cytotoxicity against isogenic chicken DT40 cell lines with known DNA damage response pathways - Rad54/Ku70 mutant cell line (AID 743015). Also: nearly all actives have a fitted effect of over 60% in size. Also: potency is read from the fitted curve at half-maximal effect.
Experiment [5] is described as follows: qHTS assay to identify small molecule antagonists of the androgen receptor (AR) signaling pathway - cell viability counter screen (AID 743033; also: nearly all actives have a fitted effect of over 45% in size).
Experiment [6] is described as follows: qHTS assay to identify small molecule antagonists of the thyroid receptor (TR) signaling pathway (AID 743065). Also: nearly all actives have a fitted effect of over 55% in size. Also: potency is read from the fitted curve at half-maximal effect. In a few lines:
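GH3.TRE-Luc rat pituitary cells (two TREs driving luciferase) were dosed with compound, then stimulated with 1 nM T3 (final) for 23.5 h at 37 C. ONE-Glo luminescence was the read-out, with CellTiter-Fluor fluorescence as the cytotoxicity counter-screen.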

The subject of experiment [7] is thyroid hormone receptor (rat, GH3 cells). Put plainly: qHTS assay to identify small molecule agonists of the thyroid receptor (TR) signaling pathway (AID 743066; calls by dose curve).
Experiment [8] addresses Estrogen receptor (Homo sapiens) (UniProt P03372). Put plainly: qHTS assay to identify small molecule antagonists of the estrogen receptor alpha (ER-alpha) signaling pathway (AID 743069; active = well fitted curve in the direction sought with a large enough effect in the signal ratio in the repeat runs, not every such curve was filed as active; inconclusive = weak or mixed curves, or effect the other way; inactive = no such curve, though single readings can be large or run the other way; the % refers to the signal ratio; also: potency is read from the fitted curve at half-maximal effect). In a few lines:
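HEK293 ER-alpha-UAS-bla GripTite cells, held overnight in 2% charcoal-stripped FBS, 5,000 cells/well, preincubated 4 h, then compound plus 17beta-estradiol for 18 h at 37C. Beta-lactamase read by LiveBLAzer B/G FRET substrate, 2 h at room temperature.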

A short description of experiment [9]: qHTS assay to identify small molecule antagonists of the estrogen receptor alpha (ER-alpha) signaling pathway - cell viability counter screen (AID 743074; calls by dose curve;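 also: HEK293 cells carrying ER-alpha-UAS-bla reporter stimulated with 17beta-estradiol; nearly all actives have a fitted effect of over 45% in size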).
Experiment [10] addresses Estrogen receptor (Homo sapiens) (UniProt P03372). Put plainly: qHTS assay to identify small molecule agonists of the estrogen receptor alpha (ER-alpha) signaling pathway (AID 743075; calls by dose curve).
For experiment [11] the target is unchanged. Nature of the experiment: qHTS assay to identify small molecule agonists of the estrogen receptor alpha (ER-alpha) signaling pathway using the BG1 cell line (AID 743079). Also: nearly all actives have a fitted effect of over 20% in size. Also: potency is read from the fitted curve at half-maximal effect.
Experiment [12] in a line: qHTS assay to identify small molecule antagonists of the estrogen receptor alpha (ER-alpha) signaling pathway using the BG1 cell line (AID 743080; calls by dose curve; also: nearly all actives have a fitted effect of over 25% in size; also: potency is read from the fitted curve at half-maximal effect). In a few lines:
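Antagonist mode: compounds in DMSO were pinned onto BG1-Luc-4E2 cells alongside 17beta-estradiol agonist, incubated 21.5 h, and ERE-driven luciferase measured with ONE-Glo. Cytotoxicity was multiplexed using CellTiter-Fluor fluorescence.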

Experiment [13] can be described thus: qHTS assay to identify small molecule antagonists of the estrogen receptor alpha (ER-alpha) signaling pathway using the BG1 cell line - cell viability counter screen (AID 743081).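 Also: compound given together with 17beta-estradiol as the ER stimulus; series mostly up to about 70 µM; nearly all actives have a fitted effect of over 45% in size.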
The target in the next experiment is Aromatase (Homo sapiens) (UniProt P11511). Nature of the experiment: qHTS assay to identify aromatase inhibitors (AID 743083). Also: nearly all actives have a fitted effect of over 55% in size. Also: potency is read from the fitted curve at half-maximal effect.
Experiment [14] is described as follows: qHTS assay to identify small molecule antagonists of the androgen receptor (AR) signaling pathway using the MDA cell line - cell viability counter screen (AID 743041; also: nearly all actives have a fitted effect of over 45% in size). Summed up: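 MDA-kb2 AR-luc cells (MMTV-luciferase, AR/GR responsive) treated with compounds plus R1881 agonist for 16 h at 37C. CellTiter-Fluor added at 15.5 h; fluorescence read after 30 min in the same wells.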

A short description of experiment [15]: qHTS assay to identify small molecule antagonists of the thyroid receptor (TR) signaling pathway - cell viability counter screen (AID 743064). Also: nearly all actives have a fitted effect of over 50% in size. In a few lines: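 Same-well viability check: GH3.TRE-Luc cells stimulated with 1 nM T3 alongside test compound for 23.5 h, followed by CellTiter-Fluor fluorescence.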
Experiment [16] concerns the target Androgen receptor (Homo sapiens) (UniProt P10275). Nature of the experiment: qHTS assay to identify small molecule agonists of the androgen receptor (AR) signaling pathway (AID 743036; active = well fitted activation curve with a large enough effect in the signal ratio in the repeat runs, with a control signal flat, not every such curve was filed as active; inconclusive = weak or mixed curves, or effect the other way; inactive = no such curve, though single readings can be large or run the other way; the % refers to the signal ratio). In a few lines: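 Agonist activity was scored by beta-lactamase reporter fluorescence in stably transfected HEK293 cells exposed to compounds for 16 h at 37C and 5% CO2. Substrate loading took 2 h at room temperature.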

The target is the same in experiment [17]. Nature of the experiment: qHTS assay to identify small molecule agonists of the androgen receptor (AR) signaling pathway using the MDA cell line (AID 743040; also: nearly all actives have a fitted effect of over 20% in size). In a few lines:
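MDA-kb2 breast carcinoma cells carrying MMTV-luciferase (responsive to AR and GR), plated 5 h then treated 16 h with compounds at 37C, 0% CO2. Read-out was ONE-Glo luminescence after 30 min at room temperature.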

The target is the same in experiment [18]. Put plainly: qHTS assay to identify small molecule antagonists of the androgen receptor (AR) signaling pathway (AID 743035; active = well fitted inhibition curve with a large enough effect in the signal ratio in the repeat runs, not every such curve was filed as active; inconclusive = weak or mixed curves, or effect the other way; inactive = no such curve, though single readings can be large or run the other way; the % refers to the signal ratio; also: potency is read from the fitted curve at half-maximal effect). Summed up: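 Fluorescence from a beta-lactamase FRET substrate (LiveBLAzer B/G, 2 h, room temperature) measured inhibition of R1881-stimulated signaling in GeneBLAzer AR-UAS-bla HEK293 cells exposed to compound for 16 h at 37C.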
Experiment [19] has the same target. Put plainly: qHTS assay to identify small molecule antagonists of the androgen receptor (AR) signaling pathway using the MDA cell line (AID 743042). In a few lines:
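MDA-kb2 breast carcinoma cells carrying MMTV-luciferase (AR/GR responsive) were co-treated with compounds and the agonist R1881 for 16 h at 37C. Inhibition read as ONE-Glo luminescence; CellTiter-Fluor fluorescence measured in parallel for cytotoxicity.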

Values joined by “and” are separate entries in the source; they are usually repeats but may differ in a detail not shown here. Equal values may be shown once. Active and inactive are the calls of the source. Unless noted, calls follow the shape of the dose curve; as a rule, active = well fitted curve in the direction sought with a large enough effect in the repeat runs; inconclusive = weak or mixed curves; inactive = no such curve, though single readings can be large; an effect the other way counts as inactive or inconclusive.

Chain of Estrogen receptor (Homo sapiens) (P03372 whole entry, looked up): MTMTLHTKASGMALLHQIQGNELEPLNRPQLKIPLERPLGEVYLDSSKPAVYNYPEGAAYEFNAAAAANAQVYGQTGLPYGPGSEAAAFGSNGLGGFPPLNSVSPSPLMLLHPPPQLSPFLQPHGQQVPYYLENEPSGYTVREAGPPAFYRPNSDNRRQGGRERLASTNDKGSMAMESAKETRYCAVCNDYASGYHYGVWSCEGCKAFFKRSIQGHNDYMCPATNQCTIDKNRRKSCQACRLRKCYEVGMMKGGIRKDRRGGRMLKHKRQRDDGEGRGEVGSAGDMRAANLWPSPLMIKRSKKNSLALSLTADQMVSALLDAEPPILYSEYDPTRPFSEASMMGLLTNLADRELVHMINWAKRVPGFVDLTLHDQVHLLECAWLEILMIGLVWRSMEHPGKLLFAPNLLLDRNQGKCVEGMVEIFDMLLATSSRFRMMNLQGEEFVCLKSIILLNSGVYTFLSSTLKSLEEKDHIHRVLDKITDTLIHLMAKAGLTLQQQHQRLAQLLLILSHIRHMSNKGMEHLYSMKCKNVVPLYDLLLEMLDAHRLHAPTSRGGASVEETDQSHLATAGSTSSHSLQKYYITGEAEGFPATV
Chain of Androgen receptor (Homo sapiens) (P10275 whole entry, looked up): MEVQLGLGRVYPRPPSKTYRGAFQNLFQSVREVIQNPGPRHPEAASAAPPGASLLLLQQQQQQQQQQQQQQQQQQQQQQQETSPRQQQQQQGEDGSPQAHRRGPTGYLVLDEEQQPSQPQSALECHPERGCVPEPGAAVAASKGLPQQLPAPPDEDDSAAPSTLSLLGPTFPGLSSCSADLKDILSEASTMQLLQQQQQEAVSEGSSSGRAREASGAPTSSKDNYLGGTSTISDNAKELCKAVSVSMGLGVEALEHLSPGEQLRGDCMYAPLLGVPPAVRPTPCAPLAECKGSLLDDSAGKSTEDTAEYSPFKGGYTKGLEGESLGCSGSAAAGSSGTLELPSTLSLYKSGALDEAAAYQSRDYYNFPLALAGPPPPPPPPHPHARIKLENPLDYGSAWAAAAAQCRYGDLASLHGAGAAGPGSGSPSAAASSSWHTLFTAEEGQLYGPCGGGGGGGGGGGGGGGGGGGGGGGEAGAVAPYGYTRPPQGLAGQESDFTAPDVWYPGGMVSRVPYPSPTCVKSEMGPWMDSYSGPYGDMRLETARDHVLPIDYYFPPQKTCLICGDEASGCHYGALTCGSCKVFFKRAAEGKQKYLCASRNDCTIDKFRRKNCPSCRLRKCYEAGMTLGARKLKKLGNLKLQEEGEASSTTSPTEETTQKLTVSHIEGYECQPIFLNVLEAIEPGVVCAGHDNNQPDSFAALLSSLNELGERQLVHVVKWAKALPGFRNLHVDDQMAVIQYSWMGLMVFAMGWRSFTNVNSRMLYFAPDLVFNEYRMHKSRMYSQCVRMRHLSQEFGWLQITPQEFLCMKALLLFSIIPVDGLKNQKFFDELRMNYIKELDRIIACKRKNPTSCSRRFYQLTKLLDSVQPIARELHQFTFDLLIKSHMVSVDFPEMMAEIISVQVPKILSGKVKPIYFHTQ
Chain of Aromatase (Homo sapiens) (P11511 whole entry, looked up): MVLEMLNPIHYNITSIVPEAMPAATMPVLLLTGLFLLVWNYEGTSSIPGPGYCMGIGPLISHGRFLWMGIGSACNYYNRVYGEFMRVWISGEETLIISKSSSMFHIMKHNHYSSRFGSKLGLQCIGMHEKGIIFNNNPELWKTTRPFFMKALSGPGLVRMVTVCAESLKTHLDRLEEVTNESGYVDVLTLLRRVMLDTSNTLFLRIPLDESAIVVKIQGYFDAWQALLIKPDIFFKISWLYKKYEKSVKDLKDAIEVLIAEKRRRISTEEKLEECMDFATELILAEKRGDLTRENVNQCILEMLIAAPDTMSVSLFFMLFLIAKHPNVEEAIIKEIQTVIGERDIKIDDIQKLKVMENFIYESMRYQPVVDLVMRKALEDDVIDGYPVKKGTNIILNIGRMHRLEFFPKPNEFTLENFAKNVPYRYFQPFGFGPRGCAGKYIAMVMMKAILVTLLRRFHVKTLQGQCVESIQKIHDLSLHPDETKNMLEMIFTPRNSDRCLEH

Consider `BrCCCCBr`, for which the Potency entry in [1], in experiment [2], in [3], in [4], in experiment [5] and in [6] was “inactive” in each case. The Potency entry in [7], in experiment [8], in experiment [9], in [10], in experiment [11] and in [12] was “inactive” in each case. Besides, the Potency result (in experiment [13]; with Aromatase (Homo sapiens)) was “inactive” each time.
For `C[C@H]1CNCCc2ccc(Cl)cc21`, the Potency entry in experiment [1], in experiment [5], in [14], in experiment [15], in experiment [6] and in [7] was “inactive” each time. Moreover, the Potency entry in experiment [8], in experiment [9], in [10], in experiment [11], in experiment [12] and in experiment [13] was “inactive” throughout. Moreover, the Potency entry in the experiment with Aromatase (Homo sapiens) is “inactive”. Further, the Potency in experiment [2] was 26.6 µM (active); in [3] it was 13.3 µM (active).
Regarding `CC(c1ccc(O)cc1)(c1ccc(O)cc1)c1ccc(O)cc1`, the Potency entry in [1], in [5] and in experiment [13] was “inactive” each time. The Potency in experiment [2] was 27.3 µM (active); in experiment [3] it was 38.6 µM (active); in experiment [4] it was 54.5 µM (active); in [6] it was 61.1 µM (active); in experiment [8] it was 21.9 µM [inconclusive] (active); in experiment [11] it was 27.3 µM (active).
Consider `CCOP(=O)(OCC)O/C(=C/Cl)c1ccc(Cl)cc1Cl`, for which the Potency entry in [1], in [5], in experiment [7], in [9], in experiment [10] and in experiment [11] was “inactive” each time. Also, in experiment [13], the Potency entry was “inactive”. The Potency in [2] was 11.9 µM (active) and 15.4 µM (active); in experiment [3], 23.7 µM (active) and 27.3 µM (active); in [4], 23.7 µM (active) and 27.3 µM (active); in experiment [6], 29.8 µM (active) and 61.1 µM (active); in experiment [8], 21.9 µM [inconclusive] (active); in [12] it was 54.5 µM (active). In the experiment with Aromatase (Homo sapiens), the Potency is 27.3 µM (active).
With `Nc1nc(=S)[nH][nH]1`, the Potency entry in [1], in experiment [2], in experiment [5], in [14], in experiment [15] and in [6] was “inactive” in each case. Also, the Potency entry in [7], in [8], in experiment [9], in [10], in experiment [11] and in experiment [12] was “inactive” in each case. The Potency entry (in [13]; with Aromatase (Homo sapiens)) was “inactive” in each case. The Potency in experiment [3] is 48.6 µM (active).
As for `O=C(Nc1ccccc1)Nc1cnns1`, the Potency result in experiment [1], in experiment [15], in experiment [7], in experiment [9], in experiment [10] and in experiment [13] was “inactive” throughout. For the same compound, the Potency is 54.4 µM (active) in [2]; 54.4 µM (active) in experiment [3]; 30.6 µM (active) in experiment [4]; 61.1 µM (active) in experiment [6]; 68.5 µM (active) in experiment [12].
Turning to `O=S1OC[C@@H]2[C@H](CO1)[C@]1(Cl)C(Cl)=C(Cl)[C@@]2(Cl)C1(Cl)Cl` (stereo not given in full), the Potency result in experiment [1], in experiment [17], in experiment [7], in [9], in [10] and in experiment [13] was “inactive” in each case. For the same compound, the Potency is 24.3 µM (active) in [2], 27.3 µM (active) in [3], 30.6 µM (active) in experiment [4] and 61.1 µM (active) with Aromatase (Homo sapiens). In [16], the outcome was inactive.
As to `CC(C)N(C(=O)COc1nnc(C(F)(F)F)s1)c1ccc(F)cc1`, the Potency result in [1], in [7], in experiment [8], in experiment [9], in [10] and in [11] was “inactive” each time. Besides, the Potency entry (in experiment [12]; in experiment [13]; with Aromatase (Homo sapiens)) was “inactive” each time. For the same compound, the values for the Potency in experiment [2], in experiment [3] and in [4] were 15.4 µM (active), 13.7 µM (active) and 15.4 µM (active), respectively.
For the compound `COP(=O)(OC)O/C(=C/Cl)c1cc(Cl)c(Cl)cc1Cl`, the Potency entry in experiment [1], in experiment [17], in [14], in experiment [7] and in experiment [13] was “inactive” in each case. For the same compound, the Potency in [2] was 64.6 µM (active); in experiment [3] it was 28.8 µM (active); in [4], 64.6 µM (active); in [18], 18.4 µM (active); in experiment [19] it was 72.4 µM (active); in [6], 28.8 µM (active). Further, the Potency was 16.4 µM [inconclusive] (active) in experiment [8] and 40.7 µM (active) with Aromatase (Homo sapiens). Moreover, in experiment [16], the compound was classed as inactive.

(Values after PubChem BioAssay (Tox21).)
